SKN-1 inh – C. elegans SKN-1 inhibition. 360,000 tested, 0.49% active. inhibition, % at 21.8 µM. AID 624304. C. elegans VP596 Pgst-4::GFP/RFP ratio, acrylamide-induced, 24 h;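 active = interference check ratio from 0.5 to 1.5 plus GFP to RFP signal ratio inhibition reaching or exceeding a fixed threshold, cut at about 30% in these data, passing the limit was not always enough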
SUMO Mot1 rescue – inhibitors of SUMOylation pathway: yeast Mot1-301 growth rescue; S. cerevisiae Mot1-301 growth rescue, ATP luminescence, 38.5C; percent above DMSO median, 100 means doubled; growth rescue, % at 18.8 µM; 320,000 tested, 1% active; AID 2716;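 active = every valid replicate shows activation above 250% relative to neutral control wells; inactive = the rest, any valid replicate at or below 250%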
sPLA2-III inh – Blocks human group III sPLA2 activity. inhibition, % at 12.2 µM. Q9NZ20. AID 743126. 370,000 tested, 0.56% active. QFRET BODIPY PC-A2 liposome hydrolysis, fluorescence;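 active = inhibition above mean plus 3 SD of compounds lying within the high and low control bounds, cut at about 19% in these data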
Target sequence (Q9NZ20 whole entry, looked up): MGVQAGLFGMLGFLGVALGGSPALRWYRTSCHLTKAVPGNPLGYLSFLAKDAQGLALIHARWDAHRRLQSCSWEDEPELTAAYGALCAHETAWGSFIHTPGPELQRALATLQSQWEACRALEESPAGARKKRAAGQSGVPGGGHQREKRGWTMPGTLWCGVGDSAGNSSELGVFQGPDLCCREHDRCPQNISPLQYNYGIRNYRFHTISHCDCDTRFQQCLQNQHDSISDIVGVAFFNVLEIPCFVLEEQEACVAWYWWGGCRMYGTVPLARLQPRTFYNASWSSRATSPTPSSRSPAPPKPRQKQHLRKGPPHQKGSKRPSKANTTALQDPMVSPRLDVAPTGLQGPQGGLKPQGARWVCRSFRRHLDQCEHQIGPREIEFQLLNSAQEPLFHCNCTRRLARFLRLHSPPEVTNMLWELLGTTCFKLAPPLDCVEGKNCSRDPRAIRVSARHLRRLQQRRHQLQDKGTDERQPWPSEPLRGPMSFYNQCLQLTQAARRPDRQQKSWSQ
Efflux pump inh – inhibitors of Candida antifungal efflux pumps expressed in yeast; S. cerevisiae Candida pump triplex, Nile Red efflux; inhibition, % at 10 µM; 330,000 tested, 0.44% active; AID 485275;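 active = plate passing quality check with inhibition over a set limit, or well fluorescence over plate mean plus 4 SD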;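 also: Nile Red retained in pooled yeast measured as flow cytometry median fluorescence; higher means more Nile Red kept so more efflux inhibition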
Yeast Mot1 SUMO – SUMO pathway inhibitors in yeast Mot1-301 growth | S. cerevisiae Mot1-301 galactose growth, ATP luminescence, 24 h; -100 = growth of slx-deleted rescue strain | shares compounds with SUMO Mot1 rescue | growth activity, percent, % at 42 µM | 2,300 tested, under 10 active;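 active = Signal drops as the depositor expects, and the fitted half-maximal dose is no more than ten times the top valid tested dose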;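 also: more negative values mean stronger growth rescue toward the control strain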
Hits are given with their value; 0 = inactive; - = no result shown; + = active, no number. Shown are actives, neighbours in structure and some others; about 2.2% of the full set was active somewhere.

SMILES	SKN-1 inh	SUMO Mot1 rescue	sPLA2-III inh	Efflux pump inh	Yeast Mot1 SUMO
CC1CCCCC1N=CC1=C(O)CC(C)(C)CC1=O (configuration not stated)	0	385	0	0	0
Cc1cc(C)cc(C(=O)NC(CC(N)=O)c2ccc(NCCN3CCOCC3)c([N+](=O)[O-])c2)c1 (configuration not stated)	0	644	0	0	0
Cc1ccc(N/C=C(\C#N)c2ccc(OCCCF)cc2)cc1	0	724	0	0	0
COC(=O)C[C@H]1CC[C@@H](NC(=O)Nc2ccc(C(F)(F)F)cc2)[C@@H](CO)O1	0	-	0	-	-
COc1cccc(CNC(=O)CCCn2nc(C)c3c(C)n(-c4ccccc4)nc3c2=O)c1	0	531	0	0	0
CCOCCCn1c(SCC(=O)N2CCOCC2)nc2ccccc2c1=O	0	0	0	0	-
Cc1ccc(NC(=O)NNC(=O)c2cc3ccccc3cc2O)c(C)c1	0	0	0	0	-
CCOC(=O)N1CCN(C(=O)C[C@H]2C(=O)N(Cc3ccc(OC)cc3)C3=CCCC[C@@]32C(=O)OCC)CC1	-	-	0	-	-
NC(=O)C1CCN(c2nc(-c3ccccc3Br)cs2)CC1	-	0	0	0	-
CCCN1CCCc2ccccc21	0	0	0	0	-
CCN1CCCC(NC(=O)c2scc3c2CCCC3)C1 (configuration not stated)	0	659	0	0	0
CN(C(=O)CSc1nnc(-c2cccc(F)c2)n1N)C1CCS(=O)(=O)C1 (configuration not stated)	0	401	0	0	0
CCOc1cc(/C=C2\NC(=O)NC2=O)ccc1OC(C)C(=O)O (configuration not stated)	0	514	0	0	0
CC(C)[C@H](N)C(=O)N[C@H](C(=O)N1CCC2CCN(Cc3ccccc3)CC21)C(C)C (some centres not stated)	-	-	0	-	-
O=C(O)c1cccc(N2C(=O)C=CC2=O)c1	0	-	0	-	-
COC(=O)C[C@@H]1CC[C@@H](NC(=O)C2CCC2)[C@@H](CO)O1	0	-	0	-	-
O=C(O)c1cc(S(=O)(=O)Nc2ccc(OCc3ccccc3)cc2)ccc1Br	0	414	0	0	0
CCC(C)[C@H](NC(=O)OC(C)(C)C)C(=O)NCC1CCC(C(=O)N[C@@H](Cc2ccccc2)C(=O)O)CC1 (some centres not stated)	0	628	0	0	0
COc1cc2c(cc1NC(=O)c1cccnc1)oc1ccccc12	0	555	0	0	0
COC(=O)[C@]1(Sc2ccc(C)cc2)CC(=O)N[C@@H]1c1ccccc1	0	-	0	-	-
CCCCC(=O)Nc1cc(OC)c(NC(=O)C2CCCCC2)cc1OC	0	711	0	0	0
Cc1onc(-c2ccccc2Cl)c1C(=O)N1CCc2ccccc2C1	0	680	0	0	0
O=C(NC(=S)Nc1ccc(F)c([N+](=O)[O-])c1)c1ccccc1F	0	0	0	0	-
Cc1ccc(C)n1-n1cnc2sc3c(c2c1=O)CCCCC3	0	596	0	0	0
N/C(=N\NC(=O)c1sccc1OCc1ccc(Cl)cc1Cl)c1ccccn1	0	529	0	0	0
SMILES	SKN-1 inh	SUMO Mot1 rescue	sPLA2-III inh	Efflux pump inh	Yeast Mot1 SUMO
COc1ccc(S(=O)(=O)Cc2ccc(C(=O)NCc3cccs3)o2)cc1	0	462	0	0	0
Nc1nc2ccccc2cc1-c1cccs1	0	435	0	0	0
Cc1nnc(N=c2ssnc2Cl)o1	0	606	0	0	0
Fc1cccc(NC(=S)N2CCn3cccc3C2c2cccnc2)c1 (configuration not stated)	0	497	0	0	0
Cc1cc2nc(SCCOC(=O)Nc3ccccc3)nc(C)c2cc1C	0	0	0	0	-
CN(C)c1oc(-c2ccccc2Cl)nc1S(=O)(=O)c1ccccc1	0	636	0	0	0
O=C(COc1ccc(Cl)cc1)NC1=NN(c2ccccc2)C(=O)C1	0	0	0	0	-
CCOC(=O)c1cc([N+](=O)[O-])c([N+](=O)[O-])cc1NC(C)=O	0	487	0	0	0
CC(C)c1ccc(NC2CCCN(C(=O)CC3CCCC3)C2)cc1 (configuration not stated)	0	0	0	0	-
Cc1nc(N)nc(N)c1-c1ccc([N+](=O)[O-])cc1	0	-	0	-	-
Cc1ccc(C(=O)C2CCN(CC(=O)N3CCOCC3)CC2)cc1	-	-	0	-	-
CCCSc1nnc(NC(=O)CSc2sc3c(O)cc(=O)[nH]c3c2C#N)s1	0	754	0	0	0
Cc1cnc(C(=O)OCc2cc(=O)n3c(C)cccc3n2)cn1	0	0	0	0	-
CC1(C)CN(c2ccc(Br)cc2)C(=O)[C@H]1CC(=O)Nc1ccccc1	0	-	0	-	-
O=C(OCc1nnc(-c2ccccc2)o1)c1ccc([N+](=O)[O-])o1	0	743	0	0	0
CCOC(=O)C1=C(C)NC(=O)CC1c1cc2c(cc1[N+](=O)[O-])OCO2 (configuration not stated)	0	937	0	0	0
Nc1[nH]c(C(=O)c2ccc(Br)cc2)c(-c2cccc3ccccc23)c1C(=O)NCCc1c[nH]c2ccccc12	-	-	0	-	-
O=C(COC(=O)c1ccc2c(c1)OCCO2)NCc1ccc(Cl)cc1	0	-	0	-	-
O=C(NCc1ccon1)C1CCC(=O)N(Cc2cccc(C(F)(F)F)c2)C1 (configuration not stated)	0	0	0	0	-
COc1ccc(CNc2ncc(-c3ccccc3)n2C)cc1	0	0	0	0	-
CCCCCCCCC[n+]1cccc2c3ccccc3ccc21	0	0	-	0	-
CC(C)C(=O)NNc1ccc(C(F)(F)F)cn1	0	586	0	0	0
CN(CC(=O)Nc1ccc(S(=O)(=O)N2CCCC2)cc1)Cc1c(F)cccc1Cl	0	0	0	0	-
COc1ccc(CNC(=O)C(=O)NCC2OCCN2S(=O)(=O)c2ccc(F)cc2)cc1 (configuration not stated)	0	0	0	0	-
Cn1cc(-c2csc(C(O)c3ccccc3)n2)cn1 (configuration not stated)	0	-	0	-	-
CCCC(=O)NC1=C(Cl)C(=O)c2ccccc2C1=O	0	-	0	-	-
O=C(NNC(=O)C1C2C=CC(C2)C1C(=O)O)c1cc(Cl)ccc1O (configuration not stated)	0	0	0	0	-
CCC(C)c1ccc(C(CC)NC(=O)C2CCCO2)cc1 (configuration not stated)	0	0	0	0	-
CC(C)(C)OC(=O)N[C@@H](Cc1ccccc1)C(=O)NCC1CCC(C(=O)N[C@@H](CC(=O)O)C(=O)O)CC1 (some centres not stated)	0	0	0	0	-
Cc1cc(OCC(=O)Nc2nnc(C3CC3)s2)ccc1Cl	0	-	0	-	-

Source: PubChem (several laboratories)
